Records with an inconclusive call do not appear. The source made the active and inactive calls. The calls were made as follows, unless noted: active = hit-call score of the fitted dose curve at least 0.9, where 1 is the maximum; inactive = score below 0.9.
Columns and labels:
[1] = target: Paired box protein Pax-6 (Homo sapiens) (UniProt P26367); assay: ATG_Pax6_CIS: Attagene CIS-FACTORIAL HepG2 Assay for human Paired Box 6 (PAX6) (AID 2282956); details: HepG2 CIS-FACTORIAL PAX6 reporter transcription, RNA readout; actives raise or lower the signal
Paired box protein Pax-6 (Homo sapiens), sequence (P26367 whole entry, looked up): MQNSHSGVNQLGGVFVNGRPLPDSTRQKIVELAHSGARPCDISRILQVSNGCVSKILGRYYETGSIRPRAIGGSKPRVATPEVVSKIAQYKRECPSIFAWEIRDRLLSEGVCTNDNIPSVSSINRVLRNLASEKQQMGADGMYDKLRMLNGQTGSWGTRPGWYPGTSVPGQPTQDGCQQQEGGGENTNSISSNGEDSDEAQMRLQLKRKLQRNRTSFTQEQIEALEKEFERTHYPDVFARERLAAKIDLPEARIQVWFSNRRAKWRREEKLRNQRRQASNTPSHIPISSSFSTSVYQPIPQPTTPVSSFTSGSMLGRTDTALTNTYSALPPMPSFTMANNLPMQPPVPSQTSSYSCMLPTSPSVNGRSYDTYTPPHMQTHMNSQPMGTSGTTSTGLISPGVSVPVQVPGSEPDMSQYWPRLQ
In short: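 Multiplexed cis-reporter HepG2 system; 24 h treatment; reporter mRNA read by RT-PCR/CE fluorescence; bidirectional fit vs DMSO.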

[2] = ATG_PXRE_CIS: Attagene CIS-FACTORIAL HepG2 Assay for human Pregnane X Receptor Element (PXRE) (AID 2282957); details: HepG2 Attagene CIS-FACTORIAL PXRE reporter, mRNA; actives raise or lower the signal
In short: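 Transfect HepG2 with MRTUs (cis promoter elements); dose chemical, incubate 24 h; isolate RNA, RT with oligo(dT), PCR, 6-FAM label, HpaI cut, CE. Gain/loss fit vs DMSO.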

[3] = ATG_PPRE_CIS: Attagene CIS-FACTORIAL HepG2 Assay for human Peroxisome Proliferator-activated Response Element (PPRE) (AID 2282958); details: HepG2 PPRE cis-element reporter, Attagene transcription factor profiling; actives raise or lower the signal
In short: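 HepG2 cells transiently transfected with multiplexed cis-element reporter units measure endogenous transcription factor activity. After 24 h compound exposure, reporter mRNA is quantified by RT-PCR, 6-FAM labeling, HpaI digestion and capillary electrophoresis; bidirectional fits are made against DMSO baseline.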

[4] = ATG_Sox_CIS: Attagene CIS-FACTORIAL HepG2 Assay for human SRY-box transcription factor (SOX) (AID 2282960); details: HepG2 Attagene cis-factorial SOX reporter, mRNA; actives raise or lower the signal
In short: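 HepG2 cells transiently transfected with cis-element-driven multiple reporter transcription units, dosed 24 h; reporter mRNA measured by RT-PCR, FAM labelling, HpaI digestion and capillary electrophoresis. Bidirectional fit versus DMSO baseline.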

[5] = ATG_SREBP_CIS: Attagene CIS-FACTORIAL HepG2 Assay for human Sterol Regulatory Element Binding (SREBP) (AID 2282962); details: HepG2 Attagene cis-factorial SREBP reporter, mRNA; actives raise or lower the signal
In short: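 mRNA induction of transfected cis-promoter reporters in HepG2 cells, 24 h post-dose. Detection: RT-PCR with 6-FAM-labelled products, HpaI digest, capillary electrophoresis. DMSO served as negative control and baseline.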

[6] = target: Signal transducer and activator of transcription 3 (Homo sapiens) (UniProt P40763); assay: ATG_STAT3_CIS: Attagene CIS-FACTORIAL HepG2 Assay for human Signal Transducer and Activator of Transcription 3 (STAT3) (AID 2282963); details: HepG2, Attagene cis-factorial STAT3 reporter transcription; actives raise or lower the signal
Signal transducer and activator of transcription 3 (Homo sapiens), sequence (P40763 whole entry, looked up): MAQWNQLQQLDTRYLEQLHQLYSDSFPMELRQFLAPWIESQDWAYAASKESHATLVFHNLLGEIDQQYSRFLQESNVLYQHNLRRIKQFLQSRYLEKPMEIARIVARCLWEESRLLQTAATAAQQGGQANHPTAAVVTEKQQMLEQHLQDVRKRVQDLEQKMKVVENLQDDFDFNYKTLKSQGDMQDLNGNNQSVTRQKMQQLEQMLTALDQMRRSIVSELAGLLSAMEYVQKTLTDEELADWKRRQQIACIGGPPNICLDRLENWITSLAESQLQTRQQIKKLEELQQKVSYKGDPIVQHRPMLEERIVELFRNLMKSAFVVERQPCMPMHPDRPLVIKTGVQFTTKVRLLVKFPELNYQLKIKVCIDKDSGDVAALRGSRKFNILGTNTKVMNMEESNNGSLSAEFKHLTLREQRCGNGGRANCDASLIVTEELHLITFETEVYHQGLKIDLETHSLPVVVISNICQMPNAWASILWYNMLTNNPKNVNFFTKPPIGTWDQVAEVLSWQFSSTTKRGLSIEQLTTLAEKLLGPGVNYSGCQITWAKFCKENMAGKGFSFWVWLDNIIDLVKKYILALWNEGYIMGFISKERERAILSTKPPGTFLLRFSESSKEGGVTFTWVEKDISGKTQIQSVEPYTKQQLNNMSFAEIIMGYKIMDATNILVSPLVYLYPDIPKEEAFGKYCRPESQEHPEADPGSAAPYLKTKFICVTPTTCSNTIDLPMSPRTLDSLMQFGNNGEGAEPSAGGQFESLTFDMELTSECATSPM
In short: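 Values derive from bidirectional fits relative to DMSO of reporter mRNA levels, measured by RT-PCR with capillary electrophoresis, in HepG2 cells carrying transiently transfected cis-regulated reporter units and exposed 24 h.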

[7] = ATG_TA_CIS: Attagene CIS-FACTORIAL HepG2 Assay for human TA Basal Promoter (AID 2282964); details: HepG2 Attagene CIS-factorial TA basal promoter reporter; actives raise or lower the signal
In short: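 Background-control readout: TA basal promoter reporter mRNA, fitted in both directions relative to DMSO. Measured by RT-PCR and capillary electrophoresis 24 hours after treating HepG2 human liver cells transiently carrying multiplexed cis-regulated reporter constructs.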

[8] = ATG_TCF_b_cat_CIS: Attagene CIS-FACTORIAL HepG2 Assay for human T-Cell-Factor with beta-catenin (TCF/b-cat) (AID 2282965); details: HepG2 TCF/beta-catenin cis-reporter transcription, actives raise or lower the signal
In short: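 HepG2, transient MRTU transfection, cis-element-driven reporters (endogenous TFs). 24 h compound exposure. Readout: reporter mRNA by RT-PCR + 6-FAM primer extension, HpaI digest, capillary electrophoresis. Gain/loss fit vs DMSO baseline.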

[9] = ATG_TAL_CIS: Attagene CIS-FACTORIAL HepG2 Assay for human TAL Basal Promoter (AID 2282966); details: HepG2 Attagene cis-factorial TAL promoter reporter; actives raise or lower the signal;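 also: background control endpoint measuring basal TAL promoter reporter mRNA not a specific factor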
In short: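 Fluorescence of labelled reporter cDNA fragments, resolved by capillary electrophoresis, gave the readout. Human HepG2 liver cells carried transiently transfected cis-element reporter units and were treated for 24 hours; activity was fitted bidirectionally against DMSO.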

[10] = ATG_TGFb_CIS: Attagene CIS-FACTORIAL HepG2 Assay for human Transforming Growth Factor (TGF) (AID 2282967); details: HepG2 Attagene CIS TGFb reporter, mRNA transcription; actives raise or lower the signal
In short: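 Endogenous TGFB1-linked transcription factor activity read as reporter mRNA via RT-PCR and capillary electrophoresis, 24 h after dosing transiently transfected HepG2 cells. Gain or loss of signal fitted relative to DMSO.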

[11] = ATG_VDRE_CIS: Attagene CIS-FACTORIAL HepG2 Assay for human Vitamin D Receptor Element (VDRE) (AID 2282968); details: HepG2 VDRE cis-reporter transcription, actives raise or lower the signal
In short: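 Cell-based multiplexed reporter format in human liver HepG2 cells, 24 h post-dose. Fluorescence from capillary electrophoresis of reporter cDNA gives the signal, with DMSO as negative control and baseline.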

[12] = target: Nuclear receptor subfamily 1 group I member 3 (Homo sapiens) (UniProt Q14994); assay: ATG_CAR_TRANS: Attagene TRANS-FACTORIAL HepG2 Assay for human Constitutive Androstane Receptor (CAR) (AID 2282969; active = hit-call score of the fitted dose curve at least 0.9, where 1 is the maximum;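 also: activators raise reporter mRNA above DMSO so AC50 marks induction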); details: HepG2 Attagene TRANS-FACTORIAL CAR reporter
Nuclear receptor subfamily 1 group I member 3 (Homo sapiens), sequence (Q14994 whole entry, looked up, the tested form may be a part): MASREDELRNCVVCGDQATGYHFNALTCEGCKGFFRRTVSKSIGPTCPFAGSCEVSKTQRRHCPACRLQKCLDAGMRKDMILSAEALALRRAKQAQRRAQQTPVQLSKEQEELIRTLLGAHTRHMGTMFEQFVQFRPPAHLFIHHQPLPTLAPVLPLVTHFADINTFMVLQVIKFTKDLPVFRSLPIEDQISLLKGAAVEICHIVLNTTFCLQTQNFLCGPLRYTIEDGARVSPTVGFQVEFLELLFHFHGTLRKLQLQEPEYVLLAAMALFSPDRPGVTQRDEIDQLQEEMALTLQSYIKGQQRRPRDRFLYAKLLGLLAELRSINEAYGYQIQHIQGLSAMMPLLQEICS
In short: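 HepG2 cells transiently transfected with GAL4-UAS reporter units; TRANS format reads activity of exogenous chimeric NR-Gal4 protein. After 24 h dosing, reporter mRNA quantified by RT-PCR, 6-FAM labelling and capillary electrophoresis; gain of signal fitted against DMSO.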

[13] = ATG_RORE_CIS: Attagene CIS-FACTORIAL HepG2 Assay for human RAR-related Orphan Receptor Element (RORE) (AID 2282959); details: HepG2 Attagene cis-factorial RORE reporter, mRNA; actives raise or lower the signal
In short: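 HepG2 cells transiently transfected with multiple cis-element reporter transcription units, exposed to chemical for 24 h. Reporter mRNA quantified by RT-PCR, 6-FAM primer-extension labeling, HpaI digestion and capillary electrophoresis; bidirectional fit versus DMSO baseline.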

[14] = target: Transcription factor Sp1 (Homo sapiens) (UniProt P08047); assay: ATG_Sp1_CIS: Attagene CIS-FACTORIAL HepG2 Assay for human Specificity Protein 1 (Sp1) (AID 2282961); details: HepG2 Sp1 cis-reporter transcription, actives raise or lower the signal
Transcription factor Sp1 (Homo sapiens), sequence (P08047 whole entry, looked up): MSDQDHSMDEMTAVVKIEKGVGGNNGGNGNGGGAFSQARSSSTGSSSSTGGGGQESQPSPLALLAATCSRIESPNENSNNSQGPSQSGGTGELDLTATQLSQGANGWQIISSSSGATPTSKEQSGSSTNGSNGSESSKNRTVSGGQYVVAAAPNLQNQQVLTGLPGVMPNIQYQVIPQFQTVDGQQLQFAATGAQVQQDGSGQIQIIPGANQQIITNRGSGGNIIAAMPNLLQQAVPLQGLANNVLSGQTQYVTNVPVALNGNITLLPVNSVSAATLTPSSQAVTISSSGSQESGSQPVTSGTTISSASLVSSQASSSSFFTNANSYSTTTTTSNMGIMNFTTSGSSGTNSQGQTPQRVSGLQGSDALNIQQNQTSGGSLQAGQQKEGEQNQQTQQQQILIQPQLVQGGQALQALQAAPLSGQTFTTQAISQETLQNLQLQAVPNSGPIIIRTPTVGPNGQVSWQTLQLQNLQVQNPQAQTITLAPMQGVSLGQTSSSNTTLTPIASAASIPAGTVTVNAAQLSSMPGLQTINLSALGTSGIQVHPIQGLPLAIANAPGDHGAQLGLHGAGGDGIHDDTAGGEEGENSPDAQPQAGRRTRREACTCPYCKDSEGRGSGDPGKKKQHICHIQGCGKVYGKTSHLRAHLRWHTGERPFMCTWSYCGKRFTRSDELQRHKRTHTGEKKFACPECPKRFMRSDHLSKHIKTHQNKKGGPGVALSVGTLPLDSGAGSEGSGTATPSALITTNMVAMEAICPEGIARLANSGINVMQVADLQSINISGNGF
In short: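 HepG2 cells transiently transfected with multiple reporter transcription units driven by cis-regulatory elements; Sp1-responsive reporter mRNA measured 24 h after dosing by RT-PCR and capillary electrophoresis fluorescence, fitted bidirectionally against DMSO baseline.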

[15] = target: Estrogen receptor (Homo sapiens) (UniProt P03372); assay: ATG_ERa_TRANS: Attagene TRANS-FACTORIAL HepG2 Assay for human Estrogen Receptor alpha (ERa) (AID 2282970; active = hit-call score of the fitted dose curve at least 0.9, where 1 is the maximum); details: HepG2 Attagene TRANS ERa GAL4 reporter, mRNA
Estrogen receptor (Homo sapiens), sequence (P03372 whole entry, looked up, the tested form may be a part): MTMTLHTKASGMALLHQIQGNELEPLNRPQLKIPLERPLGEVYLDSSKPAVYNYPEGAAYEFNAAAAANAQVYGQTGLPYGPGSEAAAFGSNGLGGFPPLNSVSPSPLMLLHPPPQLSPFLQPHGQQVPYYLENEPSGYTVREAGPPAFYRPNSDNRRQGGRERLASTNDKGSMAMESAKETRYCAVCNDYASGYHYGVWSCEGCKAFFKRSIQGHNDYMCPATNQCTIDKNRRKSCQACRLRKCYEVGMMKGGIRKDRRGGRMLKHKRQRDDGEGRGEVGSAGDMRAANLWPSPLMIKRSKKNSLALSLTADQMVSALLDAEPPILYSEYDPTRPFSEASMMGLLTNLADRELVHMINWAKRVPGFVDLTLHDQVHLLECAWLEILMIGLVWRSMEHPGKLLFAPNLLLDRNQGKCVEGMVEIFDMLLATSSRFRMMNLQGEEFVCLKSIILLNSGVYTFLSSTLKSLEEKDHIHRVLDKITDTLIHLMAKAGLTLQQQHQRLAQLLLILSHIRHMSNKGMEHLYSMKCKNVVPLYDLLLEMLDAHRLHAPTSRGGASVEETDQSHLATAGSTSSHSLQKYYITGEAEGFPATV
In short: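 Human liver HepG2, transient transfection of multiple GAL4-UAS reporter units; TRANS format (exogenous NR-Gal4 chimera). 24 h dosing. Readout: reporter mRNA, RT-PCR, 6-FAM primer extension, HpaI digest, capillary electrophoresis. Positive direction vs DMSO.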

[16] = target: X-box-binding protein 1 (Homo sapiens) (UniProt P17861); assay: ATG_Xbp1_CIS: Attagene CIS-FACTORIAL HepG2 Assay for human X-box Binding Protein 1 (XBP1) (AID 2282972); details: HepG2 XBP1 cis-element reporter, Attagene multiplex; actives raise or lower the signal
X-box-binding protein 1 (Homo sapiens), sequence (P17861 whole entry, looked up, the tested form may be a part): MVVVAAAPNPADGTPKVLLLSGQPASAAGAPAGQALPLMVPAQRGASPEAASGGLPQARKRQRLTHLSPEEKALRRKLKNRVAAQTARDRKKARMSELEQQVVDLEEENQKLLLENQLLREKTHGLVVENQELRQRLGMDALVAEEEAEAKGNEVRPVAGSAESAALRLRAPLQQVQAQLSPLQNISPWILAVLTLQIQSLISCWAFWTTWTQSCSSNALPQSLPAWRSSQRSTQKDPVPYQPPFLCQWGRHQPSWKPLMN
In short: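 Fluorescence-labelled cDNA fragments from reporter transcripts, separated by capillary electrophoresis, give the signal. Source: HepG2 cells transfected with promoter-driven reporter units, harvested 24 h post-dose. DMSO served as reference for bidirectional curve fitting.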

[17] = target: Androgen receptor (Homo sapiens) (UniProt P10275); assay: ATG_AR_TRANS: Attagene TRANS-FACTORIAL HepG2 Assay for human Androgen Receptor (AR) (AID 2282973; active = hit-call score of the fitted dose curve at least 0.9, where 1 is the maximum); details: HepG2 Attagene TRANS-FACTORIAL AR reporter transcription
Androgen receptor (Homo sapiens), sequence (P10275 whole entry, looked up, the tested form may be a part): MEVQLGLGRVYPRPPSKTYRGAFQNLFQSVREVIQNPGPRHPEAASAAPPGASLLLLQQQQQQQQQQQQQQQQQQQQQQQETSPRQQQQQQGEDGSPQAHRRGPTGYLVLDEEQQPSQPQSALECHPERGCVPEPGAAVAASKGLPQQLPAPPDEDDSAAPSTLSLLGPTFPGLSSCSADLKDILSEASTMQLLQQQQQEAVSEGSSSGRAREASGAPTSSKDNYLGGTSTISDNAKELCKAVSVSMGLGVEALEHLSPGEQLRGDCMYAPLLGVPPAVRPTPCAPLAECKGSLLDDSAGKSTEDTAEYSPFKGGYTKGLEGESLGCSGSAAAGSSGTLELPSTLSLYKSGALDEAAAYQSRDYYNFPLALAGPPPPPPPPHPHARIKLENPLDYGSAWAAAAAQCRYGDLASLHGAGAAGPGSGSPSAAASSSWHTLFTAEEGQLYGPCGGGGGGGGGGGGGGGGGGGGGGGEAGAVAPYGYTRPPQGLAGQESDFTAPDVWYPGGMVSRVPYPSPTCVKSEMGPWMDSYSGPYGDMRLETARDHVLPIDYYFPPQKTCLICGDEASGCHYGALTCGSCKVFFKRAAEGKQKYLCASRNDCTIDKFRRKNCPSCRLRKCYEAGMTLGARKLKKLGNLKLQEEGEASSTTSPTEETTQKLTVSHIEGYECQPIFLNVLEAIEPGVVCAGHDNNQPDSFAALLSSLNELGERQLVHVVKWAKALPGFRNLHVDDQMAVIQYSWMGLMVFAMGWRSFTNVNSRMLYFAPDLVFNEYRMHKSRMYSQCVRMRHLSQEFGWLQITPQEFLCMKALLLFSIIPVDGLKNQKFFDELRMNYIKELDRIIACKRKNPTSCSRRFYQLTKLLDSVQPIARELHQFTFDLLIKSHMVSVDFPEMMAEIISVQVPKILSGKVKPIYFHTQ
In short: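 Steps: transfect HepG2 with multiple GAL4-UAS reporter transcription units (TRANS format, exogenous NR-Gal4 protein); dose 24 h; isolate RNA, reverse-transcribe, PCR-amplify, FAM-label, HpaI-digest; resolve by capillary electrophoresis. Positive direction vs DMSO.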

[18] = ATG_M_19_TRANS: Attagene TRANS-FACTORIAL HepG2 Assay for M19 Transcription Factor (Internal Marker) (AID 2282974; active = hit-call score of the fitted dose curve at least 0.9, where 1 is the maximum); details: HepG2 Attagene TRANS-FACTORIAL M19 internal marker reporter
In short: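 HepG2 cells transiently transfected with multiple GAL4-UAS reporter transcription units were exposed to chemicals for 24 h. Reporter mRNA was read by RT-PCR, 6-FAM primer extension, HpaI digestion and capillary electrophoresis; gain of signal fitted relative to DMSO.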

[19] = ATG_GAL4_TRANS: Attagene TRANS-FACTORIAL HepG2 Assay for GAL4 (Internal Marker) (AID 2282976; active = hit-call score of the fitted dose curve at least 0.9, where 1 is the maximum); details: HepG2 Attagene TRANS GAL4 internal marker reporter
In short: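 First, HepG2 cells were transfected with reporter units under GAL4-UAS control. Next, they were treated with chemical for 24 h. Finally, RNA was reverse-transcribed, PCR-amplified, FAM-labelled and resolved by capillary electrophoresis, with induction scored against DMSO.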

[20] = target: Steroid hormone receptor ERR1 (Homo sapiens) (UniProt P11474); assay: ATG_ERRa_TRANS: Attagene TRANS-FACTORIAL HepG2 Assay for human Estrogen-Related Receptor alpha (ERRa) (AID 2282971; active = hit-call score of the fitted dose curve at least 0.9, where 1 is the maximum); details: HepG2 Attagene TRANS reporter, ERRa transactivation
Steroid hormone receptor ERR1 (Homo sapiens), sequence (P11474 whole entry, looked up, the tested form may be a part): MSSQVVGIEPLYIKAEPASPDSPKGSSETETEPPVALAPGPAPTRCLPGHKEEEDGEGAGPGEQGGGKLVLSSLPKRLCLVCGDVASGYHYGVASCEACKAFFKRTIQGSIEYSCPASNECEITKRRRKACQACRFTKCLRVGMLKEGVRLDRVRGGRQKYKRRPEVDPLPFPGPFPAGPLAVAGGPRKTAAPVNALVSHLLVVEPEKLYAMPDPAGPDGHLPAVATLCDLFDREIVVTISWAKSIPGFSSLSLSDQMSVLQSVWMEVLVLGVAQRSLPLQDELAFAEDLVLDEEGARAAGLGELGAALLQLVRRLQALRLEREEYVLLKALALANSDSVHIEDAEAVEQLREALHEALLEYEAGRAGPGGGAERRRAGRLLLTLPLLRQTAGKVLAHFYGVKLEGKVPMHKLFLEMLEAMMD
In short: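 Reporter transcript induction was quantified by RT-PCR and capillary electrophoresis of FAM-labelled, HpaI-cut products after 24 h treatment of HepG2 cells carrying transiently transfected GAL4-UAS reporter units and an exogenous ERRa-Gal4 fusion; activity scored as increase over DMSO.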

Measured: AC50

C1=Cc2cccc3cccc1c23
active: [2] 16.2 µM
not listed: [13] | [14] | [15] | [16] | [17] | [18] | [19] | [20]
inactive: all other assays above

O=C(Nc1ccccc1)c1ccccc1I
active: [2] 6.15 µM | [5] 42.1 µM
not listed: [11] | [12] | [19] | [20]
inactive: all other assays above

c1ccc2c(c1)oc1ccccc12
not listed: [3] | [13] | [15] | [16] | [17] | [18] | [20]
inactive: all other assays above

Clc1ccc(Cl)c(Cl)c1
not listed: [2] | [12] | [15] | [17] | [18]
inactive: all other assays above

CN(C)c1ccc(C(=O)c2ccc(N(C)C)cc2)cc1
not listed: [2] | [12] | [15] | [17] | [19] | [20]
inactive: all other assays above

CS(=O)(=O)NC(=O)c1cc(Oc2ccc(C(F)(F)F)cc2Cl)ccc1[N+](=O)[O-]
active: [2] 8.23 µM
not listed: [3] | [12] | [13] | [15] | [17] | [20]
inactive: all other assays above

O=Cc1ccco1
not listed: [3] | [12] | [15] | [17] | [19] | [20]
inactive: all other assays above

Cc1ccc([N+](=O)[O-])cc1
not listed: [2] | [14] | [17] | [18] | [19] | [20]
inactive: all other assays above

CC(C)COC(=O)c1ccccc1C(=O)OCC(C)C
inactive: [4] | [5] | [6] | [8] | [9] | [10] | [15] | [18]
active: [1] 100 µM | [2] 26.1 µM | [13] 44.3 µM | [7] 56.4 µM | [16] 65.8 µM
